Test results from PubChem BioAssay AID827 (SRMLSC, 2007).
Hit rate of the full screen: of about 140,000 compounds, about 1,700 (1.2%) were called active. For the sample, actives were picked, then their nearest neighbours and some compounds at random. A number with no mark means an inactive call.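 Rule for the calls: active = viability at or below a set limit, 4 SD under the median of all tested compounds (cut at about 3.7% in these data); inactive = the rest.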

Assay: viability loss in PTEN-deleted colon tumor cells – cell-based, HCT116, CellTiter-Glo, primary screen (AID 827);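 note: PTEN knockout HCT116 line with beta catenin targeted HCT116 as companion control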
Conditions: HCT116 PTEN-null viability, 60 h, at 10 µM, stronger effect = lower value

Compound | viability
CC1CCN(C(=S)NC2CC3CCC2C3)CC1 (configuration not stated) | 95.9%
CCCNC(=O)NC(=O)COC(=O)CC(NC(N)=O)c1ccc(Cl)cc1 (configuration not stated) | 103%
CCCCN(C)CCC(=O)Nc1ccc(Cl)cc1 | 91.2%
CN(C)S(=O)(=O)c1cc(NC(=O)CN2C(=O)NC3(CCCc4ccccc43)C2=O)ccc1Cl (configuration not stated) | 59.3%
N#CCSc1nc2ccccc2c(=O)n1-c1ccccc1 | 90.5%
O=C(Cc1ccc(Cl)c(Cl)c1)Nc1ccc(SC(F)F)cc1 | 26.6%
CC(=O)c1ccc(NC(=S)NC(=O)CC(C)C)cc1 | 98.8%
CC1CCCCN1C(=S)NCc1ccccc1 (configuration not stated) | 94.7%
CCCOc1ccc(C(=O)C(CCC(CNCC)C(=O)c2ccc(OCCC)cc2)CNCC)cc1 (configuration not stated) | 0.64% (active)
CCOc1ccc2nc(Nc3nc4ccc(NC(C)=O)cc4s3)sc2c1 | 90.5%
CC(NC(=O)c1cccc2ccccc12)c1ccc2c(c1)CCCC2 (configuration not stated) | 25.1%
CCn1cc(/C=C2/SC(=S)NC2=O)c(C)n1 | 103%
CCC(=O)Nc1ccc(C(=O)Nc2ccc3c(c2)C(=O)N(CC2CCCO2)C3=O)cc1 (configuration not stated) | 107%
Cc1ccc(-c2nn(-c3ccccc3)cc2C(=O)Nc2cccc(S(=O)(=O)N3CCOCC3)c2)cc1 | 89.5%
O=C(Nc1c2c(nc3ccccc13)CCCC2)c1ccccc1Br | 86.9%
COc1ccc(CC(=O)Nc2ccc(C(=O)NC(C)(C)C)cc2)cc1 | 92.4%
Cc1ccc(-n2c(SCC(=O)N/N=C/C=C/c3ccccc3[N+](=O)[O-])nc3ccccc3c2=O)cc1 | 85.4%
COc1ccccc1C(=O)Nn1c(-c2cccs2)nc2ccccc2c1=O | 95%
CCOc1ccc(S(=O)(=O)N(CC(=O)NCC(F)(F)F)Cc2ccco2)cc1 | 99.2%
COC(=O)NNC(=O)C1CCC(C)CC1 (configuration not stated) | 97%
COc1cccc2c1CCC(NC(C)=O)C2=O (configuration not stated) | 86%
N=c1n(CCc2ccccc2)c2ccccc2n1Cc1ccccc1F | 1.8% (active)
Cc1cc(-c2n[nH]c(=S)n2/N=C/C(Br)=C/c2ccccc2)n[nH]1 | 1.39% (active)

Compound | viability
Cc1cccc(N2CCN(C(=O)c3cnn4c(C(F)F)cc(-c5ccccc5)nc34)CC2)c1C | 3.53% (active)
c1ccc(-c2cc3c(NCC4COc5ccccc5O4)ncnc3s2)cc1 (configuration not stated) | 42.1%
CCOc1ccc(NC(=O)CCC(=O)N/N=C/c2ccc([N+](=O)[O-])s2)cc1 | 6.05%
Cc1cc(C)c2c(n1)sc1c(=O)n(-c3ccccc3)c(=O)[nH]c12 | 97.1%
CN(Cc1ccccc1)Cc1ccccc1F | 101%
O=C(O)c1cnn2c(C(F)(F)F)cc(-c3ccccc3)nc12 | 95.3%
CCOC(=O)/C(=C\c1ccc([N+](=O)[O-])cc1)C(=O)c1cc(C(C)=O)c(Nc2ccccc2)s1 | 1.45% (active)
COc1ccc(S(=O)(=O)Nc2ccc(O)c(Sc3nc4ccccc4s3)c2)cc1 | 78.8%
O=C(NCCc1ccccn1)c1cc(-c2ccc(Cl)cc2)nc2ccccc12 | 98.1%
Cc1c(Cl)cnc(NC(=O)COC(=O)c2ccc(S(=O)(=O)NCc3ccco3)cc2)c1Cl | 85.2%
O=c1[nH]n(-c2cccc(Cl)c2)c2ncccc12 | 95.2%
O=C(Cn1cnc2ccccc21)N/N=C/c1ccco1 | 97.9%
NS(=O)(=O)c1ccc(CCNC(=S)Nc2ccc(S(N)(=O)=O)cc2)cc1 | 96.8%
CCOC(=O)c1c(/N=C/c2cc(C)ccc2O)sc2c1CCC2 | 91.9%
COc1ccccc1C(=O)Nc1ccc(OCc2nnc3c4ccccc4c(C)nn23)cc1 | 101%
CCOc1ccccc1C1CC(c2cccc(NS(C)(=O)=O)c2)=NN1C(=O)c1ccccc1 (configuration not stated) | 84.5%
COc1ccc2nc(Nc3nc4cc5c(cc4s3)OCCO5)sc2c1 | 94.9%
CCCCC(C(=O)OCC(=O)c1ccc(OC)cc1)N1C(=O)c2ccccc2C1=O (configuration not stated) | 97.5%
C=CCc1cccc2cc(C(=O)OCC)c(=O)oc12 | 104%
COc1ccc(NC(=O)c2nc(-n3nc(C)cc3C)ccc2Cl)cc1Cl | 72.5%
Oc1ccc(Cl)cc1/C=N/c1nc2ccccc2[nH]1 | 93.9%
CC(C)(C)NCCCOc1ccc(Cl)cc1C(C)(C)C | 40.9%
Cc1ccccc1C(CC(=O)c1cccs1)C(C#N)C#N (configuration not stated) | 3.71% (active)

Compound | viability
CSCC[C@H](NC(=O)OC(C)(C)C)C(=O)N/N=C/c1cc2ccc(C)cc2nc1Cl | 1.55% (active)
C/C(O)=C\c1nc(=O)c2c(C)cc(C)nc2n1-c1ccccc1 | 2.19% (active)
O=C1CCCC2=C1C(c1ccccc1)n1c(s/c(=C/c3cccc(F)c3)c1=O)=N2 (configuration not stated) | 80.9%
CC(C)/C=N/NC(=O)c1cc(Br)ccc1O | 89%
COC(=O)CN1C(C)=Nc2ccc(Br)cc2C1c1ccccc1 (configuration not stated) | 0.62% (active)
Cc1cc(C)c2nc(SCCC#N)nc(C)c2c1 | 109%
CCn1c(SCc2ccc(C)cc2)nnc1-c1nn(-c2ccccc2)ccc1=O | 87.8%
CC(C)Nc1nnc(SCC(=O)c2c[nH]c3ccccc23)s1 | 87.3%
CCOc1cc(/C=N/NC(=O)OC)ccc1OCCSc1ccc(Cl)cc1 | 93.7%
Cc1ccc(Cl)cc1N1CCN(C(=O)c2cccc3c(=O)c(C)c(-c4ccccc4)oc23)CC1 | 1.24% (active)
CCCCOc1ccc(C(=O)NCc2ccncc2)cc1 | 70.3%
COc1ccc(OCc2cn3c(C)cc(C)nc3n2)cc1 | 99.6%
COC(=O)c1ccc(C(=O)OC)c(NC(=S)N2CCN(c3cc(Cl)ccc3C)CC2)c1 | 90.3%
O=C(NNc1ccccc1Cl)C(O)(c1cccc(C(F)(F)F)c1)c1cccc(C(F)(F)F)c1 | 1.89% (active)
c1ccc2cc3c(NCCN4CCOCC4)ccnc3cc2c1 | 3.31% (active)
CCOC(=O)C1=C(C)N=c2s/c(=C\C(=O)OC)c(=O)n2C1c1ccc(OC)cc1 (configuration not stated) | 95.2%
Cc1[nH]c(=O)c(C(=O)/C=C/c2ccccc2)c2c1CCCC2 | 1.81% (active)
CC(=O)OC(C)C[N+](C)(C)C (configuration not stated) | 98.9%
O=C(NC(Nc1nc2ccc([N+](=O)[O-])cc2s1)(C(F)(F)F)C(F)(F)F)c1ccccc1 | 1.46% (active)
CC1(C)C2CC=C(/C=N/NC(=O)c3ccc(Cl)cc3)C1C2 (configuration not stated) | 90.5%
CSc1nc(-c2ccccc2)nc(C(Cl)Cl)n1 | 2.06% (active)
Nc1nnc(SCC(=O)Nc2ccc3nc(SCC(=O)Nc4ccccc4)sc3c2)s1 | 72.2%
CCCSc1nc2[nH]ncc2c(=O)[nH]1 | 90.6%

Compound | viability
COc1ccccc1N1N=C(c2cccs2)CC1c1ccccc1 (configuration not stated) | 65%
O=C(/C=C/Sc1ncn[nH]1)c1ccc(Cl)cc1 | 2.52% (active)
NC1=C([N+](=O)[O-])C(c2ccccc2)C2=C(CCCC2=O)O1 (configuration not stated) | 95.7%
O=C(Nc1ccc2ccccc2c1)/C(=C\c1ccc2c(c1)OCO2)NC(=O)c1ccco1 | 95.8%
COc1ccc(C(CCN(Cc2ccc(OC)c(OC)c2)C(=O)CCl)c2ccccc2)cc1 (configuration not stated) | 1.54% (active)
CCOC(=O)C1=C(C)Nc2nc3ccccc3n2C1c1cccs1 (configuration not stated) | 90.1%
COc1cccc(/C=N/NC(=O)c2cccc([N+](=O)[O-])c2)c1OS(=O)(=O)c1ccc(C)cc1 | 71.7%
COc1ccc(N2C(=O)C(CC(=O)Nc3ccc(F)cc3)N(CCc3cccs3)C2=O)cc1 (configuration not stated) | 84.4%
COC(=O)c1cc(C(=O)N(Cc2ccccc2)c2ccccn2)cc([N+](=O)[O-])c1 | 94.2%
O=C(CC(=O)N/N=C\c1cccc(Cl)c1Cl)NCc1ccccc1 | 90.4%
COc1ccc(C2CC(c3ccccc3)=NN2C(=O)CSc2nccc(=O)[nH]2)cc1 (configuration not stated) | 101%
CC(Sc1nnc2c(n1)C1CCC2(C)C1(C)C)C(=O)Nc1ccccc1 (configuration not stated) | 87.5%
CCOC(=O)c1ccccc1NS(=O)(=O)c1ccc(OC)cc1 | 15.6%
O=C(/C=C\c1cn(-c2ccccc2)nc1-c1cccs1)N1CCOCC1 | 67.3%
CCOC(=O)c1ccc(N/C(=N/S(=O)(=O)c2ccccc2)c2ccccc2)cc1 | 102%
CCOC(=O)c1c(C)[nH]c(=S)c(C#N)c1-c1ccccc1 | 102%
CCCC(NS(=O)(=O)c1ccc(OC)cc1)C(=O)O (configuration not stated) | 91.3%
C/C(=N\NC(=O)c1ccc(CSc2nc(C)cc(C)n2)cc1)C1CCCCC1 | 93%
Cc1cccc(NC(=O)c2sc(-c3ccccc3)nc2-c2ccc([N+](=O)[O-])cc2)c1 | 73.5%
N=c1c2c(-c3ccccc3)c(-c3ccccc3)oc2ncn1Cc1ccco1 | 54.2%
O=C(COC(=O)[C@H](Cc1ccccc1)NC(=O)c1cccs1)Nc1cc(F)ccc1F | 91.4%
Cc1noc(COc2ccccc2OCC(O)CNC(C)(C)C)n1 (configuration not stated) | 98.8%
CCC(CC)C(=O)N1CC(=O)Nc2ccc(Br)cc2C1c1ccccc1 (configuration not stated) | 71.6%
